A short description of experiment [1]: Quantitative High-Throughput drug screen in 47 multiple myeloma cell lines against the NCATS MIPE library collection: XG6_PLB cell viability assay (AID 1919865). Further: nearly all actives have a fitted effect of over 40% in size. Further: potency means the concentration at half of the fitted maximal effect. In outline:
(§1)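 500 cells/well per myeloma line exposed to pinned MIPE 4.0 compounds for 48 h at 37 °C, 5% CO2. Viability read as ATP by CellTiter-Glo luminescence, normalised to DMSO-only (100%) and media-only (0%) wells.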

Experiment [2] can be described thus: Quantitative High-Throughput drug screen in 47 multiple myeloma cell lines against the NCATS MIPE library collection: XG1_PLB cell viability assay (AID 1919866). Further: nearly all actives have a fitted effect of over 35% in size. Further: potency means the concentration at half of the fitted maximal effect. In outline:
as §1

Experiment [3] is described as follows: Quantitative High-Throughput drug screen in 47 multiple myeloma cell lines against the NCATS MIPE library collection: PE2_PLB cell viability assay (AID 1919869). Further: nearly all actives have a fitted effect of over 35% in size. Further: potency means the concentration at half of the fitted maximal effect. In short, it runs like this: as §1
The nature of experiment [4]: Quantitative High-Throughput drug screen in 47 multiple myeloma cell lines against the NCATS MIPE library collection: PCM6_Riken cell viability assay (AID 1919870). Further: nearly all actives have a fitted effect of over 30% in size. Further: potency means the concentration at half of the fitted maximal effect. In outline: as §1
The nature of experiment [5]: Quantitative High-Throughput drug screen in 47 multiple myeloma cell lines against the NCATS MIPE library collection: RPMI8226_ATCC cell viability assay (AID 1919871). Further: nearly all actives have a fitted effect of over 30% in size. Further: potency means the concentration at half of the fitted maximal effect. In outline: as §1
Experiment [6] is described as follows: Quantitative High-Throughput drug screen in 47 multiple myeloma cell lines against the NCATS MIPE library collection: OPM2_DSMZ cell viability assay (AID 1919872). Further: nearly all actives have a fitted effect of over 30% in size. Further: potency means the concentration at half of the fitted maximal effect. In outline:
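Relative luminescence from CellTiter-Glo served as the viability signal, referenced to DMSO-treated (100%) and cell-free medium (0%) controls. Treatment lasted 48 hours at 37C with 500 cells per well.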

Experiment [7] is described as follows: Quantitative High-Throughput drug screen in 47 multiple myeloma cell lines against the NCATS MIPE library collection: KMS11_JCRBsus cell viability assay (AID 1919873). Further: nearly all actives have a fitted effect of over 50% in size. Further: potency means the concentration at half of the fitted maximal effect. In short, it runs like this: as §1
Experiment [8] has as its target Cytochrome P450 3A4 (Homo sapiens) (UniProt P08684). Description: qHTS for inhibitors of CYP3A4 against the NCATS DSHEA and TCM libraries (AID 1919971).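 Further: on the % scale 0 is the no-effect control and ±100 the full control effect; inhibition lowers luminescence from luciferin made by CYP3A4.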 In short, it runs like this:
(§2)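 Luminescent P450-Glo format: compounds preincubated 15 min with enzyme and luciferin substrate, reaction run 30-45 min after NADPH regeneration solution. Intraplate controls: ketoconazole for CYP3A4 and CYP2C19, sulfaphenazole for CYP2C9.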
(In general: Quantitative high-throughput screening tests each substance at several concentrations.)

The target of experiment [9] is Cytochrome P450 2D6 (Homo sapiens) (UniProt P10635). The experiment in a line: qHTS for inhibitors of CYP2D6 against the NCATS DSHEA and TCM libraries (AID 1919972). Further: on the % scale 0 is the no-effect control and ±100 the full control effect. In short, it runs like this:
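Luminescent P450-Glo read-out of CYP2D6 turnover of a luciferin substrate after NADPH-driven reaction of 30-45 min at room temperature. Compounds were first preincubated 15 min with enzyme at titrated concentrations; quinidine was the intraplate control.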

Experiment [10] addresses Cytochrome P450 2C9 (Homo sapiens) (UniProt P11712). The experiment in a line: qHTS for inhibitors of CYP2C9 against the NCATS DSHEA and TCM libraries (AID 1919973).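 Further: luminogenic pro-luciferin CYP2C9 substrate turned into luciferin with NADPH regeneration; on the % scale 0 is the no-effect control and ±100 the full control effect.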 In short, it runs like this:
as §2

Experiment [11] concerns the target Cytochrome P450 2C19 (Homo sapiens) (UniProt P33261). Description: qHTS for inhibitors of CYP2C19 against the NCATS DSHEA and TCM libraries (AID 1919974).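 Further: luminescence from luciferin released by CYP2C19 oxidation of a pro-luciferin substrate; potency means the concentration at half of the fitted maximal effect.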 As to conditions: CYP2C19 enzyme inhibition, luminescence qHTS. In outline: as §2
Experiment [12] can be described thus: KB-3-1 P-gp reporter qHTS against the NCATS DSHEA and TCM libraries (AID 1919975). Further: 0% is about no effect. In short, it runs like this:
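Cell viability by CellTiter-Glo luminescence following ~72 h compound exposure (concentration-response). Uses parental, non-P-gp-overexpressing KB-3-1 line, 500 cells/well in DMEM/10% FBS, attached ~4 h before dosing.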

A short description of experiment [13]: qHTS Counterscreen for compound interference against the NCATS DSHEA and TCM libraries (AID 1919978).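 Further: compounds preincubated with 1 µM D-luciferin or buffer before detection reagent; % of control where 0% means no effect.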 As to conditions: firefly luciferase detection reagent interference, luminescence. In short, it runs like this: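 With 1 uM D-luciferin or phosphate buffer only, compounds at final 19.5 nM–39.8 uM were incubated for 15 min at room temperature. Luciferase detection reagent was then added, and luminescence was measured after a further 30 min at room temperature.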

Experiment [14] is described as follows: Dual reporter qHTS for agonist of Pregnane X Receptor (hPXR) against the NCATS DSHEA and TCM libraries: Fluorescence readout (AID 1920058). Further: 0% is about no effect. In outline: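 hPXR-Luc HepG2 cells, 2000/well in charcoal-stripped serum, attached 5 h, dosed for ~24 h at 37 °C. Fluorescence read is CellTiter-Fluor viability (Ex/Em 405/540 nm); rifampicin positive, tetraoctyl ammonium bromide (92 µM) cytotoxicity controls.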

The target of experiment [15] is Nuclear receptor subfamily 1 group I member 2 (Homo sapiens) (UniProt O75469). The experiment in a line: Dual reporter qHTS for antagonist of Pregnane X Receptor (hPXR) against the NCATS DSHEA and TCM libraries: Luminescence Readout (AID 1920060).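 Further: HepG2 cells carrying hPXR luciferase reporter stimulated with rifampicin at 2 µM; 0% is about no effect.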 In outline:
(§3)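 Antagonist mode: rifampicin 2 uM final co-added with compounds to hPXR-LucHepG2 cells for 24 h at 37C. Viability by CellTiter-Fluor, Ex/Em 405/540 nm, 1 h; reporter by ONE-Glo luminescence.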

A short description of experiment [16]: Dual reporter qHTS for antagonist of Pregnane X Receptor (hPXR) against the NCATS DSHEA and TCM libraries: Fluorescence Readout (AID 1920061). Further: 0% is about no effect. In short, it runs like this:
as §3

A short description of experiment [17]: Quantitative High-Throughput drug screen in 47 multiple myeloma cell lines against the NCATS MIPE library collection: KMS28BM_JCRB cell viability assay (AID 1919874). Further: nearly all actives have a fitted effect of over 35% in size. Further: potency means the concentration at half of the fitted maximal effect. In outline:
as §1

A short description of experiment [18]: Quantitative High-Throughput drug screen in 47 multiple myeloma cell lines against the NCATS MIPE library collection: VP6_DJ cell viability assay (AID 1919867). Further: nearly all actives have a fitted effect of over 40% in size. Further: potency means the concentration at half of the fitted maximal effect. In short, it runs like this:
as §1

A short description of experiment [19]: Quantitative High-Throughput drug screen in 47 multiple myeloma cell lines against the NCATS MIPE library collection: UTMC2_PLB cell viability assay (AID 1919868). Further: nearly all actives have a fitted effect of over 55% in size. Further: potency means the concentration at half of the fitted maximal effect. As to conditions: CellTiter-Glo ATP luminescence, 48 h; viability (% of DMSO control): at 45.8 µM (top of the series). In outline:
as §1
For orientation: In ATP-based viability assays light output follows the ATP content of the culture.

Unmarked numbers belong to inactive results. Inconclusive results are not listed. The source made the active and inactive calls. The call rests on the fitted dose curve; in most records, active means well fitted curve in the direction sought with a large enough effect; inconclusive means small, poorly fitted or top-dose-only effect, or another doubt; inactive means no such curve, though single readings can be large; an effect the other way counts as inactive or inconclusive.

In PubChem BioAssay (NCATS) one finds Potency, outcome and max response data, which are given here for 13 compounds.

Chain of Cytochrome P450 2D6 (Homo sapiens) (P10635 whole entry, looked up): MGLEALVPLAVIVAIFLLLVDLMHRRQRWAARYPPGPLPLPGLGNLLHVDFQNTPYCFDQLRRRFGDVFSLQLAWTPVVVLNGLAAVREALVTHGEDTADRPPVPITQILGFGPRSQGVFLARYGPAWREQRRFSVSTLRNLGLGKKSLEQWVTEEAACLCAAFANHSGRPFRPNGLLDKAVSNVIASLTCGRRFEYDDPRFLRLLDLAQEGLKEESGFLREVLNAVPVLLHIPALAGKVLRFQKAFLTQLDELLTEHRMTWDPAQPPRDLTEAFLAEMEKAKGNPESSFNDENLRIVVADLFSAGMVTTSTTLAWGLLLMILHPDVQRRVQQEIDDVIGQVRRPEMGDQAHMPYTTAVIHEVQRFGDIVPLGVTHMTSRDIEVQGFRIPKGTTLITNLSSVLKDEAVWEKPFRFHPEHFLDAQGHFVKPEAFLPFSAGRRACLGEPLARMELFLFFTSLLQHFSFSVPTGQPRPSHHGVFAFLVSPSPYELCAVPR
Chain of Cytochrome P450 2C19 (Homo sapiens) (P33261 whole entry, looked up): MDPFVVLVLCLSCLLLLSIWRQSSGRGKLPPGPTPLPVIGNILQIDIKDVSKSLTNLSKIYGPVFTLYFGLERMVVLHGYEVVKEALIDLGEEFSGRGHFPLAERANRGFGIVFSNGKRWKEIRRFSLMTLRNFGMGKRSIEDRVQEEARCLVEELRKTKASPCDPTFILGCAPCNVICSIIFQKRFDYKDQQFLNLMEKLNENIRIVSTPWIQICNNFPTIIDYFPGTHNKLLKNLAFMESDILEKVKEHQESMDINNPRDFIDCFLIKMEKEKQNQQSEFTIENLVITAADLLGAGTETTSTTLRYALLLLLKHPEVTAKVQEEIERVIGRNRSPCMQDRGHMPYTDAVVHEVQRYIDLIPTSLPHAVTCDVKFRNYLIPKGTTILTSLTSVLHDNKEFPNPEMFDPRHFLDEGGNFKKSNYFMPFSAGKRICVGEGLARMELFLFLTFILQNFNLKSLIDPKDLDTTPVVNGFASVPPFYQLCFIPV
Chain of Nuclear receptor subfamily 1 group I member 2 (Homo sapiens) (O75469 whole entry, looked up): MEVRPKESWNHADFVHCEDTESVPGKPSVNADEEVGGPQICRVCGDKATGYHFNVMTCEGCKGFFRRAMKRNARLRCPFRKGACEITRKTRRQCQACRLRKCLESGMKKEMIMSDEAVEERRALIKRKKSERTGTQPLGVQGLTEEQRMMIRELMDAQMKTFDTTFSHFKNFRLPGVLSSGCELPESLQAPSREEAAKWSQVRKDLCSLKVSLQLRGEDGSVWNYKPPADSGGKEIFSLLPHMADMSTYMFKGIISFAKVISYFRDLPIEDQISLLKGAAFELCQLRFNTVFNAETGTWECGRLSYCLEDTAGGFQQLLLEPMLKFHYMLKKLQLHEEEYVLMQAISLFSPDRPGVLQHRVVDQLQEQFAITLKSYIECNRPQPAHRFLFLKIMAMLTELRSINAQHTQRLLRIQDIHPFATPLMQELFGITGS
Chain of Cytochrome P450 2C9 (Homo sapiens) (P11712 whole entry, looked up): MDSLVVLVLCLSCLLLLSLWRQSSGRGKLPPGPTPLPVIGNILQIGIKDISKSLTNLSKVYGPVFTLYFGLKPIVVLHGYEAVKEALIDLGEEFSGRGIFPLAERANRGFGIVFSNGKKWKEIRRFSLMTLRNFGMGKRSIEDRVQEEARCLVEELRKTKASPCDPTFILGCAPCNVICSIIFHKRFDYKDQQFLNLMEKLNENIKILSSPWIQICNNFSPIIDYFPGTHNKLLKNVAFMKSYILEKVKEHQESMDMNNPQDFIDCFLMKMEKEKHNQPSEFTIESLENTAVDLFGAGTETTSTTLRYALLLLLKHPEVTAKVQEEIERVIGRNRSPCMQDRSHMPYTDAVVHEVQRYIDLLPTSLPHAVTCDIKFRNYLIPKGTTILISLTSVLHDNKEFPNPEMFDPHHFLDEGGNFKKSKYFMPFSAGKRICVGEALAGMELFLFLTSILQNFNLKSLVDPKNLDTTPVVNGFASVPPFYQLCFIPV
Chain of Cytochrome P450 3A4 (Homo sapiens) (P08684 whole entry, looked up): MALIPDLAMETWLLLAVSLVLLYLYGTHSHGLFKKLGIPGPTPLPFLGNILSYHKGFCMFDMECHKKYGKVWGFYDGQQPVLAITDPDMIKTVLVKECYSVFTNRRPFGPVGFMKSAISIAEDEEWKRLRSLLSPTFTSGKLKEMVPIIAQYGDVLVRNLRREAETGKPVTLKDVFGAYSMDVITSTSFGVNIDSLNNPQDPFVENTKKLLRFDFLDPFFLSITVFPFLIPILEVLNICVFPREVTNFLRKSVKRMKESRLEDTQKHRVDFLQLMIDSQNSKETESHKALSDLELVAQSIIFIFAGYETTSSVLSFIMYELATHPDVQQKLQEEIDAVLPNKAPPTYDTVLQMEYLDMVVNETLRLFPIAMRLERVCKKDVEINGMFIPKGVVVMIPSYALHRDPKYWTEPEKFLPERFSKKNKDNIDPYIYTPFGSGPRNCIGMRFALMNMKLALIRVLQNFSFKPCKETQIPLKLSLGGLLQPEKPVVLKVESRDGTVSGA

Take `COc1ccc(-c2coc3cc(O)ccc3c2=O)cc1`: the Potency result in experiment [1], in experiment [2], in experiment [3], in [4], in experiment [5] and in experiment [6] was “inactive” throughout. Moreover, the Potency in experiment [7] was 18.7 µM (active); in [11], 14.1 µM (active). Also, the compound was classed as inactive in experiment [8], in experiment [9], in experiment [10], in experiment [12], in experiment [14] and in experiment [15]. Besides, the result in experiment [16] was inactive. Also, the max response in experiment [13] is -1.37%.

`CN1C[C@H]2c3ccccc3Oc3ccc(Cl)cc3[C@@H]2C1`: the Potency entry in experiment [1], in [2], in experiment [5] and in experiment [6] was “inactive” throughout. Besides, in [4], the Potency is 11.8 µM (active).

For `Cc1c(NC(=O)c2ccc(C(C)(C)C)cc2)cccc1-c1cn(C)c(=O)c(Nc2ccc(C(=O)N3CCOCC3)cc2)n1`, the Potency was 20.9 µM (active) in experiment [1]; 9.35 µM (active) in [2]; 14.8 µM (active) in experiment [3]; 14.8 µM (active) in experiment [5]; 18.7 µM (active) in [17].

Turning to `CC(C)(C)NC(=O)Nc1cccc(Nc2ncc(F)c(NC(C)(C)CO)n2)c1`, the Potency in [1] is 20.9 µM (active); in [2], 3.72 µM (active); in [3], 18.7 µM (active); in [6], 16.6 µM (active). The Potency result in experiment [5] and in [17] was “inactive” in each case.

`Cc1cnc(C(=O)O)c[n+]1[O-]`: the Potency entry in experiment [1], in experiment [2], in experiment [3], in experiment [4], in experiment [7] and in experiment [17] was “inactive” throughout.

`NC1CCC(Nc2nc(Nc3ccc(C(=O)N4CCCCC4)cc3)c3ncn(-c4cccc(F)c4)c3n2)CC1` (stereo not drawn): the Potency entry in experiment [1], in [2], in [3], in experiment [5], in experiment [6] and in experiment [7] was “inactive” each time. The Potency entry in experiment [17] was “inactive”.

As for `C[C@]12CCC3c4ccc(O)cc4CCC3C1CCC2=O` (stereo partly drawn), the Potency result in [1], in experiment [2], in [3], in [4] and in experiment [6] was “inactive” throughout. In addition, the Potency in experiment [5] is 20.9 µM (active); in experiment [7], 26.4 µM (active); in experiment [17], 20.9 µM (active).

`O=C(O)[C@H]1O[C@H](Oc2cc3oc(-c4ccccc4)cc(=O)c3c(O)c2O)[C@H](O)[C@@H](O)[C@H]1O`: the Potency entry in experiment [1], in experiment [18], in experiment [19] and in experiment [3] was “inactive” each time. In addition, the Potency in experiment [5] was 4.69 µM (active).

In the case of `O=C(O)c1ccc(-c2cc3cccnc3c(-c3ccc4nonc4c3)n2)cc1`, the Potency in [1] is 20.9 µM (active); in experiment [2], 20.9 µM (active); in [4], 29.6 µM (active); in experiment [7] it was 26.4 µM (active); in experiment [17], 26.4 µM (active).

As for `COc1ccc(C2CC(c3ccccc3)=NN2c2ccc(S(N)(=O)=O)cc2)cc1` (stereo not drawn), the Potency in [1] is 18.7 µM (active); in experiment [18] it was 16.6 µM (active); in experiment [3], 23.5 µM (active); in [4], 26.4 µM (active). Besides, the Potency entry in [6] was “inactive”.

Take `C[N+]1(C)[C@@H]2CC(OC(=O)[C@H](CO)c3ccccc3)C[C@H]1[C@H]1O[C@@H]12` (stereo partly drawn): the Potency in experiment [1] was 23.5 µM (active). The Potency entry in [19], in experiment [4], in experiment [5], in [6], in experiment [7] and in [17] was “inactive” throughout.

Turning to `N#Cc1ccc(NC(=O)Nc2ccccc2Br)c2n[nH]nc12`, the Potency in experiment [1] was 5.26 µM (active); in [18] it was 10.5 µM (active). For the same compound, in experiment [6], the Potency result is “inactive”.

Consider `Clc1ccc(CCC(Cn2ccnc2)Sc2c(Cl)cccc2Cl)cc1` (stereo not drawn), for which the Potency in experiment [1] is 23.5 µM (active); in experiment [19] it was 18.7 µM (active); in [3], 20.9 µM (active); in experiment [4], 18.7 µM (active); in experiment [7], 20.9 µM (active).
